Screens deposited in PubChem BioAssay by several laboratories.
NCOA1 inh = inhibitors of human steroid receptor coactivator 1 (SRC1). Q15788. HEK293 GAL4-SRC1 luciferase reporter, luminescence. inhibition, % at 3.6 µM. hit rate 0.12% among 360,000. AID 588354;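 active = inhibition above the campaign mean plus 3 SD, with each screening campaign given its own cutoff, cut at about 60% in these data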;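 also: 0% = DMSO treated cells and 100% = gossypol at 36 µM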
Target sequence (Q15788 whole entry, looked up, the tested form may be a part): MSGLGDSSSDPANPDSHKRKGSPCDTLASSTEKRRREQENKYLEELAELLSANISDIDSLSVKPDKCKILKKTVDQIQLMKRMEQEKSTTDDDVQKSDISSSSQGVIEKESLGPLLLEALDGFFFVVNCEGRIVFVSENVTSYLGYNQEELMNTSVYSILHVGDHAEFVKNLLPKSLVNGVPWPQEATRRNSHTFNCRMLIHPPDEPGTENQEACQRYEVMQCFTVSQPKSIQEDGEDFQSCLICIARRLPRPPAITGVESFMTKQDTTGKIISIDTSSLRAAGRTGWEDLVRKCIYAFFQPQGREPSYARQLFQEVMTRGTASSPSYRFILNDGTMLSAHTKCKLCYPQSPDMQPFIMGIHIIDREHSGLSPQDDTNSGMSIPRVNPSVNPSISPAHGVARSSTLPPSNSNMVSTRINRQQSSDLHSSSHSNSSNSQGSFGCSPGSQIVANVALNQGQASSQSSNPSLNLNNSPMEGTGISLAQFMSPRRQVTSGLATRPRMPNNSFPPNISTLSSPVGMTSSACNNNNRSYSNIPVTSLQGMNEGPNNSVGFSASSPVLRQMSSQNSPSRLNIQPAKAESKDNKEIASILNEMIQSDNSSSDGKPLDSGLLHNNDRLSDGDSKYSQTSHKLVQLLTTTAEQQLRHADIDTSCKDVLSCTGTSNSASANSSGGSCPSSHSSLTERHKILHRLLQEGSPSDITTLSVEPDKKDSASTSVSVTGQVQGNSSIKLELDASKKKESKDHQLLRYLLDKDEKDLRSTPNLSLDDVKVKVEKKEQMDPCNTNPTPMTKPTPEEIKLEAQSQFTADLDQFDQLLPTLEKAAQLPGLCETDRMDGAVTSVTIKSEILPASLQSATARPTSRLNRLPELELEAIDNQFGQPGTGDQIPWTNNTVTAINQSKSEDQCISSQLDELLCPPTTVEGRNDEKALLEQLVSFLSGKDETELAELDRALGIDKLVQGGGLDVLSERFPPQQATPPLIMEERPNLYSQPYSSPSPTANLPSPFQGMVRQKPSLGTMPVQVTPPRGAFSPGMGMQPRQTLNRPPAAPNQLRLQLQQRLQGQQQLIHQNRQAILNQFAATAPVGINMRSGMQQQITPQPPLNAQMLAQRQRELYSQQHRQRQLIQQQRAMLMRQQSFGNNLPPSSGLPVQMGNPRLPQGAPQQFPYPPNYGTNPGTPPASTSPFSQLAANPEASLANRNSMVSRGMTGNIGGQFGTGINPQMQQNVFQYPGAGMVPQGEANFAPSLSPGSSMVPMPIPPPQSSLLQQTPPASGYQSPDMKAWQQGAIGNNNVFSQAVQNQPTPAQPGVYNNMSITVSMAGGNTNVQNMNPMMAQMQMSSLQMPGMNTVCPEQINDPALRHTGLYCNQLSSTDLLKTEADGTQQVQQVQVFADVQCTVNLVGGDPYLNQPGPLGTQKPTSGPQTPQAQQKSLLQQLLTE
NCOA2 inhibitor = inhibits human steroid receptor coactivator 2 | Q15596 | HEK293 GAL4-SRC2 luciferase reporter, luminescence | inhibition, % at 9 µM | hit rate 0.17% among 370,000 | AID 651957;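 active = inhibition above the mean inhibition of all tested compounds plus 3 SD, set per campaign, cut at about 52% in these data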;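 also: 0% = DMSO treated cells and 100% = cells given Gossypol at 36 µM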
Gli-Sufu antag = antagonists of Gli-Sufu signaling. hit rate 0.74% among 340,000. inhibition, % at 5 µM. Sufu-KO-LIGHT fibroblasts, Gli luciferase reporter luminescence;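 active = inhibition above about 55%, limit read from the data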;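 also: 0% = DMSO-treated cells and 100% = wells with medium but no cells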
NCOA3 inh = inhibits human SRC3 coactivator. Q9Y6Q9. HEK293 GAL4-SRC3 luciferase reporter, luminescence. inhibition, % at 3.6 µM. hit rate 0.17% among 360,000;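 active = inhibition above a per-campaign cutoff, the mean of all compounds plus 3 SD, cut at about 60% in these data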;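 also: 0% = DMSO-treated cells and 100% = gossypol-treated cells at 36 µM; higher means less SRC3-driven luciferase light from the GAL4 reporter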
LRH-1 inv ag = NR5A2 inverse agonism in reporter assay; AID 602396; inhibition, % at 3.6 µM; O00482; HEK293T StAR-luciferase reporter, LRH-1 transfected, 24 h; hit rate 0.13% among 360,000;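 active = inhibition above the mean inhibition of all tested compounds plus 3 SD, cut at about 73% in these data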;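 also: 0% = DMSO wells and 100% = reporter-only cells lacking LRH-1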
COUP-TFII inh = inhibitors of human COUP-TFII (NR2F2). P24468. HEK293T NGFI-A luciferase reporter, luminescence. inhibition, % at 8.6 µM. hit rate 0.7% among 370,000;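 active = inhibition above a per-plate cutoff, mean inhibition of test wells between control levels plus 3 SD, cut at about 38% in these data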;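 also: cells cotransfected with COUP-TFII expression vector driving the NGFI-A reporter; 0% = median of COUP-TF2 test wells and 100% = reporter-only cells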
Gli antag conf = Gli-SUFU antagonism confirmation, single concentration. inhibition, % at 5 µM. hit rate 40% among 2,500. AID 602428. shares compounds with Gli-Sufu antag. Sufu-KO-LIGHT cells, Gli luciferase reporter, luminescence;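 active = mean inhibition at 5 µM reaching about 45%, limit read from the data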;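 also: plate controls were DMSO-treated cells for no effect and wells lacking cells for full effect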
Gli cytotox = cytotoxicity counter-screen for Gli-SUFU antagonists; cytotoxicity, % at 5 µM; AID 651994; hit rate 32% among 2,500; shares compounds with Gli-Sufu antag; Sufu-KO-LIGHT cells cytotoxicity, ATP luminescence;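 active = mean cytotoxicity at 5 µM above about 25%, limit read from the data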;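 also: cells exposed to compound overnight for roughly 16 to 18 hours; plate controls were DMSO wells with cells for no effect and medium without cells for full effect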
Wnt3a counter = inhibits Wnt3a reporter, counter-screen for Gli-SUFU antagonists; shares compounds with Gli-Sufu antag; Wnt-LIGHT cells, Wnt3a-driven luciferase reporter, luminescence; inhibition, % at 6.25 µM; hit rate 20% among 2,500; AID 651995;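 active = mean inhibition above about 25%, limit read from the data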
Starred values were filed as active, the others as inactive; . = no result shown. Most compounds without a hit are left out; they make up all but 1.3% or so of the library.

SMILES	NCOA1 inh	NCOA2 inhibitor	Gli-Sufu antag	NCOA3 inh	LRH-1 inv ag	COUP-TFII inh	Gli antag conf	Gli cytotox	Wnt3a counter
CCCCN1C2=NCCCN2c2cc(C)c(C)cc21	13.6	-14.0	64.3*	4.5	8.6	-13.3	66.6*	39.1*	28.6*
CCn1cc(C(=O)NCCN(C)CCc2ccccc2)c(=O)c2cc(S(=O)(=O)N(C)C)ccc21	-23.3	-8.8	68.7*	-5.8	-8.6	-4.9	24.2	0.2	-1.7
Cc1ccc(C(=O)N2CCN3C(=O)c4ccccc4C23c2ccc(Cl)cc2)cc1 (centres undefined)	-48.8	-15.8	55.6*	-23.2	23.1	-50.6	60.5*	9.7	-22.8
CCOc1ccc(CN(C)C(=O)CNC(=O)c2ccccc2)cc1	-20.8	-25.0	-2.4	-5.1	8.5	-8.0	.	.	.
O=[N+]([O-])c1ccc(O)c(-c2nc(-c3ccccc3)c(-c3cccs3)[nH]2)c1	5.6	-4.5	51.6	-2.8	-19.5	13.8	70.2*	10.6	66.7*
Cc1[nH]c2ccccc2c1/C=C/c1nc2ccccc2c(=O)n1-c1cccc([N+](=O)[O-])c1	4.0	3.3	50.4	21.0	1.6	12.1	19.5	8.4	-8.3
O=C1NC(c2cccc3ccccc23)Nc2ccc(Cl)cc21 (centres undefined)	-18.7	13.2	61.5*	5.8	30.5	-48.2	58.9*	63.7*	-73.0
CCCC[C@@H]1C(=O)N2N=Cc3cc(C)c(C)cc3[C@H]2N2N=Cc3cc(C)c(C)cc3[C@@H]12	.	1.6	.	.	.	15.4	.	.	.
Cc1nc2ccccc2c2oc(C(=O)N3CCN(c4ccc([N+](=O)[O-])cc4)CC3)cc12	17.6	0.2	59.1*	-15.3	1.1	0.7	29.2	28.1*	-83.5
O=C1CC(c2ccc3c(c2)OCCO3)Oc2ccccc21 (centres undefined)	-44.2	-81.1	-48.6	-87.9	-76.6	-13.9	.	.	.
CC(C)Sc1nc(-c2ccccc2)cc(=O)[nH]1	-28.6	13.5	69.0*	-35.8	11.3	3.9	22.1	3.7	3.2
CN1/C(=C\C(=O)c2cncc(Br)c2)C(C)(C)c2ccccc21	9.5	24.7	65.9*	22.6	4.6	23.7	69.5*	36.7*	15.0
CCN1CCN(CC(=O)c2c(C)n(C)c3ccc(OC)cc23)CC1	1.8	-7.9	62.5*	0.7	10.9	5.9	10.7	9.9	-6.9
COc1ccc(-c2cc(C(F)(F)F)n3ncc(C(=O)N4CCCCC4c4cccnc4)c3n2)cc1 (centres undefined)	1.3	-6.7	52.3	12.7	2.3	-17.8	30.1	11.3	9.2
Nc1cc2nc[nH]c2cc1N	-69.3	-54.7	62.6*	-85.1	-93.7	-16.9	9.3	5.0	-10.4
CC(C)(C)n1ncc2c(=O)n(Cc3cccc(Cn4cnc5c(cnn5C(C)(C)C)c4=O)c3F)cnc21	-2.7	16.2	77.0*	-10.8	-7.4	-16.0	78.1*	37.7*	17.8
Cc1[nH]c2ccccc2c1C(=O)CSc1nc2cc(S(=O)(=O)N3CCCCC3)ccc2o1	7.0	7.4	55.1*	6.5	2.1	18.7	41.8	13.4	23.2
COc1ccc(N2CCN(C3CC(=O)N(C)C3=O)CC2)cc1 (centres undefined)	2.0	-4.6	67.0*	-13.2	-4.0	2.8	25.2	0.9	8.9
CN1CCC(=C2c3ccccc3C=Cc3ccccc32)CC1	-12.2	-1.6	32.5	9.1	13.8	-9.1	.	.	.
CCOc1ccc(-c2c(=O)n(OCc3ccccn3)c3ccccc3[n+]2[O-])cc1	-23.6	-32.9	2.0	-17.1	-56.6	-23.2	.	.	.
O=C(NCc1ccc(C(=O)N2CCCC2)cc1)c1cccc(Br)c1	.	3.0	.	.	.	8.1	.	.	.
Cc1cc(=O)n(-c2ccc(C(=O)O)cc2)[nH]1	7.6	-11.3	-1.8	2.0	5.2	14.9	.	.	.
CCOC(=O)C1CCCN(CC(O)COC(c2ccccc2)c2ccccc2)C1 (centres undefined)	-10.9	21.7	69.8*	-4.0	22.6	6.7	8.9	10.8	-32.2
FC(F)(F)c1ccncc1-c1nnnn1-c1ccc(Cl)cc1	3.9	-7.9	-4.3	12.8	30.1	12.2	.	.	.
Cc1ccc(-c2nc(CSCC(=O)N3CCN(C(=O)c4ccco4)CC3)c(C)o2)cc1	-16.2	-5.4	0.2	11.4	-16.2	24.2	.	.	.
SMILES	NCOA1 inh	NCOA2 inhibitor	Gli-Sufu antag	NCOA3 inh	LRH-1 inv ag	COUP-TFII inh	Gli antag conf	Gli cytotox	Wnt3a counter
COc1ccc(-c2c[n+]3c(n2-c2ccccc2)CCCCC3)cc1	36.0	10.0	83.7*	33.4	39.9	32.6	85.4*	35.3*	34.2*
CN(C)C(=O)C[C@H]1C[C@@H]2c3cc(NC(=O)NC4CCCC4)ccc3O[C@@H]2[C@@H](CO)O1	.	-1.1	.	.	.	-19.6	.	.	.
CCC[C@H](/C=C/C(=O)OC(C)(C)C)Sc1ccc(N)cc1	.	-13.3	.	.	.	11.2	.	.	.
COc1ccc(Cn2cc(CN3[C@H](C)COc4cc(Br)ccc4S3(=O)=O)nn2)cc1	.	17.5	.	.	.	-7.2	.	.	.
O=C(COC(=O)c1cnc(Cl)c(Cl)c1)NCCC1=CCCCC1	-25.2	-5.0	50.9	-3.2	-7.5	11.2	9.4	17.1	0.0
CCOc1ccc(/C(O)=C/C(=O)C(=O)Nc2ccc(S(=O)(=O)NC(C)=O)cc2)cc1	4.8	5.6	83.8*	1.5	-18.9	-9.2	17.2	12.1	-11.2
Cn1c(=O)c2c(nc(NCc3ccc4c(c3)OCO4)n2Cc2ccccc2)n(C)c1=O	6.9	-8.2	63.7*	2.0	16.6	5.6	62.2*	32.1*	7.9
O=C(O)c1ccc(N/N=C/c2ccc(OC(=O)c3ccccc3Cl)cc2)cc1	-31.8	0.6	60.5*	-14.1	-64.7	21.4	63.8*	6.5	79.4*
CCOC(=O)c1csc(NC(=O)C2CCCN(S(=O)(=O)c3ccc(C)cc3)C2)n1 (centres undefined)	.	-5.4	.	.	.	25.2	.	.	.
Cc1cc(NC(=O)COc2ccccc2C)ccc1NC(=O)c1cccs1	10.2	3.5	50.9	-2.5	12.3	0.7	12.2	0.4	-48.1
C(#Cc1ccccc1)C[N+]1(CC#Cc2cccc3ccccc23)CCCC1	4.5	-3.1	81.5*	22.7	14.7	30.5	82.7*	18.8	4.4
Cc1ccc(Cn2nnc3c(=O)[nH]c(C4CCN(S(=O)(=O)c5ccccc5F)CC4)nc32)cc1	12.9	2.0	50.6	9.3	2.6	1.7	13.5	2.4	-8.6
CCOC(=O)C(Cc1ccccc1)CP(=O)(OC)[C@@H](C)NC(=O)OCc1ccccc1 (some centres undefined)	.	-22.9	.	.	.	-3.5	.	.	.
CCc1nc(N)nc(N)c1-c1ccc(N(C)Cc2ccccc2)c([N+](=O)[O-])c1	50.4	6.9	62.5*	42.0	51.6	10.6	49.0*	21.0	16.7
